CYP2C9 inh: inhibitors of human CYP2C9. P11712. CYP2C9 Supersomes, luciferin-H conversion, luminescence. inhibition, % at 5 µM. 96,000 tested, 20% active;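 active means blocking of liver enzyme CYP2C9 beyond about 50% at 5 µM, limit read from the data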
Mac1 fbg inh: blocks human CD11b/CD18 adhesion to fibrinogen; P05107+P11215; K562 CD11b/CD18 adhesion to fibrinogen, ATPlite luminescence; Mn2+ added to activate the integrin; inhibition, % at 10 µM; 93,000 tested, 0.54% active;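 active means primary inhibition of 50% or more at 10 µM, then 40% or more on retest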
Target sequence (P05107 whole entry, looked up, other chains not shown): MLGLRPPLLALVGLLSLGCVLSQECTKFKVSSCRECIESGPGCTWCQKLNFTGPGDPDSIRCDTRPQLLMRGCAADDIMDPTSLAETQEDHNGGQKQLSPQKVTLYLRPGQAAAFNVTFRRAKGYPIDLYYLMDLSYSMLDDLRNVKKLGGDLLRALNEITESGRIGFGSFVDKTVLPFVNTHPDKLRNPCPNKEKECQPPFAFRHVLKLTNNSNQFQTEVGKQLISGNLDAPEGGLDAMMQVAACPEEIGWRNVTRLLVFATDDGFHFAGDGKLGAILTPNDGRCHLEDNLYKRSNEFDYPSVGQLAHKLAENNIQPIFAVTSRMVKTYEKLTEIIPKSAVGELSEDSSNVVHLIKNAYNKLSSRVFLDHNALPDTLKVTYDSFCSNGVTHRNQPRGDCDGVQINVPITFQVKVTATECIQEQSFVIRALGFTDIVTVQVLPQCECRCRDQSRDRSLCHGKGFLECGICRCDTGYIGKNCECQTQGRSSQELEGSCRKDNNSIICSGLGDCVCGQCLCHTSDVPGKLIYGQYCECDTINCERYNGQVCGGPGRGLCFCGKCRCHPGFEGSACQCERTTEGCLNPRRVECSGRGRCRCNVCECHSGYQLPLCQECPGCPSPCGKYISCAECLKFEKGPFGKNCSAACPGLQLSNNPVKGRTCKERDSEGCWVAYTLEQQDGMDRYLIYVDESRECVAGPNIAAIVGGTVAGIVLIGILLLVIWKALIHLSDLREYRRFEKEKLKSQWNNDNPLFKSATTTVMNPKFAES
CYP2C19 inhib: human CYP2C19 inhibition | P33261 | inhibition, % at 5 µM | AID 778 | CYP2C19 Supersomes, luciferin-H EGE luminescence, 30 min | 96,000 tested, 21% active;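 active means CYP2C19 inhibition above a set limit at 5 µM in the primary screen, cut at about 50% in these data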;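 further: plate controls were negative control wells for no effect and 2.5 mM tranylcypromine positive control for full effect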
CYP2C19 activ: cytochrome P450 2C19 (human) activation; activation factor at 5 µM; P33261; AID 1025; recombinant CYP2C19, luciferin-H EGE luminescence; stronger effect = higher value; 0 = fully inhibited enzyme, 1 = untreated enzyme; 96,000 tested, under 10 active;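 active means activation factor of at least 2 at 5 µM in the primary screen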;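 further: 0 = wells with 2.5 mM tranylcypromine and 1 = vehicle-only wells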
CYP2C9 activ: CYP2C9 (human) activation; recombinant CYP2C9, luciferin-H conversion, luminescence; stronger effect = higher value; factor 1 = untreated enzyme, 0 = blocked; activation factor at 5 µM; 96,000 tested, 1.4% active; AID 1024;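 active means activation factor of 2 or more for CYP2C9 at a 5 µM dose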;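 further: 0 = sulfaphenazole-blocked wells and 1 = vehicle-only wells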
Mac1 fbg enh: increases human CD11b/CD18 adhesion to fibrinogen. P05107+P11215. K562 CD11b/CD18 adhesion to fibrinogen, ATPlite luminescence. activation, % at 10 µM. 93,000 tested, 0.07% active. AID 1499;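 active means 10 µM primary screen giving 50% or more activity, confirmed by 40% or more on retest at that dose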
* = called active by the depositor; . = not tested or not shown. Shown are actives, neighbours in structure and some others; about 28% of the full set was active somewhere.

SMILES	CYP2C9 inh	Mac1 fbg inh	CYP2C19 inhib	CYP2C19 activ	CYP2C9 activ	Mac1 fbg enh
CC(=O)CC1(O)C(=O)N(Cc2ccccc2)c2ccccc21 (centres undefined)	12.8	.	36.2	0.6	0.9	.
Cc1noc(C)c1S(=O)(=O)Nc1ccc(C(=O)NC2CCCCC2)cc1	18.6	.	2.6	1	0.8	.
Cc1onc(-c2c(F)cccc2Cl)c1C(=O)Nc1sc2c(c1C(N)=O)CCC2	74.5*	-1.9	20.7	0.8	0.3	0.3
Clc1ccc(OCCCCSc2ncccn2)cc1	18.2	11.1	10.1	0.9	0.8	4.5
CC12CCC(c3nnc(SCC(=O)Nc4cccc5ccccc45)nc31)C2(C)C (centres undefined)	21.5	.	16.2	0.8	0.8	.
Cc1ccc(NC(=S)Nc2ccc(Br)cc2)cc1	16.2	.	89.0*	0.1	0.8	.
CCn1c(SCC(=O)c2[nH]c(C)c(C(C)=O)c2C)nnc1-c1cccs1	28.8	26.2	64.2*	0.4	0.7	-1.9
COc1ccccc1Nc1ncnc2ccc(C)cc12	-4.7	4.4	-8.9	1.1	1	-3.7
CC1=C(C(=O)N2CCOCC2)C(c2ccc(Cl)cc2)NC(=S)N1 (centres undefined)	.	1.2	.	.	.	-5.0
Cc1ccc(/C=C/c2ccc(=O)n(Cc3ccccc3Cl)n2)cc1	38.8	37.1	-0.1	1	0.6	-5.4
Cc1ccc(N(CC(=O)NCc2cccnc2)S(C)(=O)=O)cc1C	25.6	-26.4	83.9*	0.2	0.7	0.1
COC(c1ccccc1)c1c(-c2ccccc2)nn(C)c1Cl (centres undefined)	70.8*	-5.2	94.1*	0.1	0.3	1.6
CCn1cc(C2=NOC(C(=O)Nc3ccccc3C(=O)OC)C2)c(C)n1 (centres undefined)	-147.7	15.8	24.4	0.8	2.5*	-2.3
CCOc1ncccc1C(=O)OCc1ccc(C#N)cc1	.	-1.7	.	.	.	1.0
COc1ccccc1-c1c(C)nn2c(N3CCN(Cc4ccccc4)CC3)cc(C)nc12	52.0*	0.4	56.6*	0.4	0.5	-1.5
N#Cc1c(N2CCOCC2)nc(-c2ccco2)c2c1CCCC2	67.0*	-7.9	21.2	0.8	0.3	-0.8
CCCCN(C)S(=O)(=O)c1ccc(C(=O)Nc2nnc(-c3cccs3)o2)cc1	30.8	.	-7.9	1.1	0.7	.
COc1cccc(C(=O)Nc2nc(-c3ccc(S(=O)(=O)N4CCOCC4)cc3)cs2)c1	83.3*	29.4	29.9	0.7	0.2	-0.2
COc1cc(C(=O)NCc2cccc3ccccc23)cc(Cl)c1OC	-30.4	2.4	61.5*	0.4	1.3	-1.2
CS(=O)(=O)N(CC(=O)N1CCN(c2ccccc2)CC1)c1ccc(Cl)c(C(F)(F)F)c1	-82.6	-35.8	95.5*	0	1.8	-3.5
Cc1c(Br)cc(C(=O)NC2CCCCC2)c(C)c1C	-36.2	.	-7.9	1.1	1.4	.
COc1ccc(CNC(=O)c2csnn2)cc1	3.7	2.3	52.3*	0.5	1	-5.6
CCOC(=O)COc1ccc(S(=O)(=O)Nc2ccc3c(c2)OCCO3)cc1	7.0	13.4	6.1	0.9	0.9	0.3
COCc1cc(C)nc(N2CCN(Cc3ccccc3)CC2)c1C#N	13.5	52.3*	94.8*	0.1	0.9	2.8
CCOC(=O)Cn1c(=O)oc2cc(S(=O)(=O)NCc3cccs3)ccc21	29.8	-1.3	14.5	0.9	0.7	5.5
SMILES	CYP2C9 inh	Mac1 fbg inh	CYP2C19 inhib	CYP2C19 activ	CYP2C9 activ	Mac1 fbg enh
CCN1C(=O)c2cccc3c(S(=O)(=O)NCCCN4CCOCC4)ccc1c23	46.1	.	54.0*	0.5	0.5	.
CCOc1cccc(/C(O)=C2/C(=O)C(=O)N(Cc3cccnc3)C2c2ccco2)c1 (centres undefined)	65.3*	.	5.6	0.9	0.3	.
COc1ccc(CCNC(=O)Cn2nnc(-c3ccccc3F)n2)cc1OC	64.7*	-3.3	20.9	0.8	0.4	-0.2
COc1ccc(C(=S)N2CCN(C)CC2)cc1Br	-247.2	-2.4	50.9*	0.5	3.5*	-3.1
CCOC(=O)C1=NNC(C(=O)c2ccc(OC)cc2)C1c1ccccc1 (centres undefined)	52.2*	2.3	37.7	0.6	0.5	-0.8
CCOC(=O)CNC(=O)C1c2ccccc2C(=O)N(c2ccc(OC)cc2)C1c1ccc(OC)cc1 (centres undefined)	20.1	4.0	20.0	0.8	0.8	-0.7
Cc1noc(C)c1S(=O)(=O)Nc1ccc(C(=O)NCCc2ccccc2)cc1	60.3*	0.0	-1.4	1	0.4	-4.4
N#Cc1c(-c2ccccc2F)cc(C2CC2)nc1SCC(=O)c1cccs1	.	4.3	.	.	.	4.0
O=C(COC(=O)c1nc(Cl)ccc1Cl)c1ccc(Cl)s1	.	17.7	.	.	.	-1.7
O=C(Cc1ccc(Nc2nc3ccc(Br)cc3[nH]2)cc1)NCCc1cccs1	93.8*	58.0	67.1*	0.3	0.1	-2.1
COC(=O)C(C)Sc1snnc1-c1ccccc1 (centres undefined)	63.9*	-1.3	91.8*	0.1	0.4	-3.1
CS(=O)(=O)c1ccc2nc(NC3(C(F)(F)F)N=C4SCCN4C3=O)sc2c1 (centres undefined)	92.2*	-6.7	5.7	0.9	0.1	3.5
CCNS(=O)(=O)c1ccc(NC(=O)Cn2nc(C(F)(F)F)cc2C)cc1	56.6*	-7.6	-16.8	1.2	0.4	-4.8
CCS(=O)(=O)c1ccc(S(=O)(=O)CC)s1	-2.7	-47.3	-6.2	1.1	1	-0.1
O=c1oc2cc(Br)ccc2n1CSC1=NCCS1	2.8	1.4	23.2	0.8	1	0.9
CC(Sc1nc2ccccc2[nH]1)C(=O)O (centres undefined)	-4.0	1.1	-6.1	1.1	1	-3.9
Cc1cccc(NC(c2ccc(O)cc2)c2ccc3ccc(C)nc3c2O)n1 (centres undefined)	-99.3	-19.5	42.1	0.6	2*	0.2
CCn1c(SCC(=O)NC(C)C)nnc1-c1cccs1	-2.2	-18.0	12.5	0.9	1	-2.6
O=C(O)CCC(=O)Nc1ccc(Cc2ccc(NC(=O)CCC(=O)O)c(O)c2)cc1O	-9.5	-2.9	-15.5	1.2	1.1	-4.0
CCCn1nc(Oc2nc(SC)nc(N(C)C)n2)ccc1=O	8.1	8.7	29.7	0.7	0.9	-1.8
CCOC(=O)c1cc(Br)c(=O)n2ccccc12	12.7	.	13.6	0.9	0.9	.
O=C(CNC(=O)c1ccco1)NCC(=O)OCc1ccc(C(=O)Oc2ccc(Cl)cc2)cc1	58.2*	2.1	13.3	0.9	0.4	-1.3

High-throughput results (PubChem BioAssay)
